Source: PubChem BioAssay AID431 (Sanford-Burnham Center for Chemical Genomics, 2006)
Hit rate of the full screen: of about 63,000 compounds, about 1,100 (1.7%) were called active.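 The calls were made as follows: active = compounds whose percent cytotoxicity in the single-dose primary screen, scaled between solvent and toxic-drug controls, exceeds 50; inactive = the rest.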 The list comes from a sample in which actives are over-represented; it also holds similar structures and randomly drawn compounds. Potency and affinity values are given separately.

Assay: cytotoxicity in KRAS-transformed pancreatic duct cells, primary screen, cell-based, fluorescence, HTS (AID 431);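 also: 0% = DMSO solvent wells and 100% = doxorubicin-treated wells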
Conditions: HPDE-C7K KRASV12 cells, Alamar Blue viability, 48 h; at 10 µM; stronger effect = higher value

Compound	cytotoxicity
c1ccc(N(c2ccccc2)c2nc(N3CCCC3)nc(-n3ccnc3)n2)cc1	1.4% (inactive)
Cc1ccc(Nc2nc(N)nc(CN3CCN(Cc4ccc5c(c4)OCO5)CC3)n2)c(C)c1	-5.2% (inactive)
COc1ccc(-n2c(NC(=O)c3ccco3)c(C#N)c3nc4ccccc4nc32)cc1	9.7% (inactive)
CCOc1ccc(N2Cc3ncccc3C2=O)cc1	-0.1% (inactive)
O=C(NCC1CCCO1)c1csc2c1CCCCC2 (configuration not stated)	-11.1% (inactive)
Cc1sc2ncnc(SCC(=O)N3CCCC3)c2c1C	-13.4% (inactive)
O=c1c2ccccc2nc(SCc2cc(F)cc3c2OCOC3)n1Cc1ccco1	-5.3% (inactive)
COCCn1c(SCC(=O)Nc2nc(C)c(Cl)cc2Cl)nc2ccccc21	-6.8% (inactive)
Cc1sc2nc(SCC(=O)c3cccs3)n(Cc3ccco3)c(=O)c2c1C	31.6% (inactive)
CCC(C)C1C(C#N)=C(N)Oc2n[nH]c(C)c21 (configuration not stated)	7.5% (inactive)
OCCNCC(O)Cn1ccc2ccccc21 (configuration not stated)	-4.4% (inactive)
CC(C)Cc1nc(N2CCN(C(=O)c3ccco3)CC2)c(C#N)c2c1CCC2	63.2% (active)
CCOC(=O)CSC1=C(C#N)C(c2ccc(F)cc2)C(C(C)=O)=C(C)N1 (configuration not stated)	-0.1% (inactive)
Cc1c(C#N)c2ccccc2n1CC(=O)NCCc1c[nH]c2ccccc12	-3.8% (inactive)
COc1cccc(NC(=O)c2ccccc2-c2nc(-c3ccccc3)no2)c1	25.4% (inactive)
O=C1NC2(CCCCC2)N=C1c1ccccc1	0.3% (inactive)
Cc1nnc(C)n1/N=C/c1cc(Br)cc(Br)c1O	86.5% (active)
Cc1nnc2sc(-c3csc4c3CCCC4)nn12	3.5% (inactive)
C=CCN1C(=O)C2C(C(=O)NC)C3C=CC2(O3)C1C(=O)NCc1ccc(OC)cc1 (configuration not stated)	4.1% (inactive)
CCc1nnc(NC(=O)c2ccc(NS(=O)(=O)c3ccccc3)cc2)s1	-18.3% (inactive)
CCCCOc1ccc(C(=O)OC2CC(C)N(C)CC2C)cc1 (configuration not stated)	81.6% (active)
COc1cccc(NS(=O)(=O)c2ccc3[nH]cc(C(=O)NCCN4CCOCC4)c(=O)c3c2)c1	-12.6% (inactive)
Cc1ccc2nc(Nc3nc(C)cc(C(F)(F)F)n3)nc(C)c2c1	-18.7% (inactive)
COC(=O)c1cc(-c2c(C)oc3cc(OC(C)C)ccc3c2=O)c(C)o1	-13.5% (inactive)
C=CCn1c(N)c(C(=O)OC(C)CC)c2nc3ccccc3nc21 (configuration not stated)	24.5% (inactive)
COc1ccc(-n2nnnc2SCC(=O)NCCc2ccc(OC)c(OC)c2)cc1	-3.9% (inactive)
Fc1ccccc1CSc1nnnn1-c1ccc2c(c1)OCO2	2.3% (inactive)
